Test results taken from the supplement of paper PMC10849652.
About 8,800 targets were measured; listed, in parts, are those with a hit and a random draw of the rest. About 0.5% of all pairs of compound and target were hits. Values without a mark were called inactive.

Key:
Experiment in all cases: log2 fold change, soluble protein after heating vs DMSO (PISA); higher = thermal stabilisation; K562 lysate, 10 uM; active = over 0.2 and 3.5 SD of the protein, either way, in both replicates (recomputed)
[1] = compound: CCCS(=O)(=O)Nc1ccc(F)c(C(=O)c2c[nH]c3ncc(-c4ccc(Cl)cc4)cc23)c1F [vemurafenib]
Summary of the method: (§1)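 Values give the log-two fold change in thermal stability against solvent controls, from duplicates. Crude K562 extract at 1 mg/mL protein, made by dounce homogenisation in PBS pH 7.4 with 1 mM MgCl2, was treated with 10 μM compound for 30 min. After 3 min heating across 48°C-58°C, aliquots were pooled, adjusted to 0.5% NP-40 at 4°C and centrifuged at 21,000xg for 90 min. The supernatant was measured by TMTpro 16plex LC-MS/MS with channel sums equalised.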

[2] = compound: CCCS(=O)(=O)Nc1ccc(F)c(C(=O)c2c[nH]c3ncc(Cl)cc23)c1F
Summary of the method: as §1

[3] = compound: CCN(CCCOc1ccc2c(Nc3cc(CC(=O)Nc4cccc(F)c4)[nH]n3)ncnc2c1)CCOP(=O)(O)O [barasertib]
Summary of the method: as §1

[4] = compound: CC[C@@H]1C(=O)N(C)c2cnc(Nc3ccc(C(=O)NC4CCN(C)CC4)cc3OC)nc2N1C1CCCC1
Summary of the method: as §1

[5] = compound: CC[C@@H]1C(=O)N(C)c2cnc(Nc3ccc(C(=O)N[C@H]4CC[C@H](N5CCN(CC6CC6)CC5)CC4)cc3OC)nc2N1C(C)C [volasertib]
Summary of the method: as §1

[6] = compound: CCn1c(C(=O)N(C2CC2)C2CC2)cc2c3c(ncn3C)c(Nc3cc(C)n(C)n3)nc21
Summary of the method: as §1

[7] = compound: CCn1cc(-c2ccnc3[nH]c(-c4cccc(CN(C)C)c4)cc23)c(-c2ccc(NC(=O)N(C)C)cc2)n1
Summary of the method: as §1

[8] = compound: CN1CCC(CNc2ccc3ncc(-c4cccc(OC(F)(F)F)c4)n3n2)CC1
Summary of the method: as §1

[9] = compound: CN1CCN(CCOc2cc(OC3CCOCC3)c3c(Nc4c(Cl)ccc5c4OCO5)ncnc3c2)CC1 [saracatinib]
Summary of the method: as §1

[10] = compound: CN1CCN(c2nc(C3=C(c4c[nH]c5ccccc45)C(=O)NC3=O)c3ccccc3n2)CC1 [sotrastaurin]
Summary of the method: as §1

[11] = compound: CN1CC[C@H](c2c(O)cc(O)c3c(=O)cc(-c4ccccc4Cl)oc23)[C@H](O)C1 [alvocidib]
Summary of the method: as §1

[12] = compound: CN1CCc2c(c3ccccc3n2Cc2ccc(C(=O)NO)cc2)C1 [Tubastatin A]
Summary of the method: as §1

[13] = compound: CNC(=O)C1=CC=CC=C1NC2=NC(=NC=C2Cl)NC3=C(C=C(C=C3)N4CCOCC4)OC
Summary of the method: as §1

[14] = compound: CNC(=O)c1ccc(Nc2ncc(C(F)(F)F)c(NCc3nccnc3N(C)S(C)(=O)=O)n2)cc1 [defactinib]
Summary of the method: as §1

[15] = compound: CNc1nc(-c2ccc3c(N)n[nH]c3c2)cc(N2C[C@@H](C(=O)NC3CCCCC3)CC[C@H]2C)n1
Summary of the method: as §1

[16] = compound: COC(=O)N[C@@H](C)CNc1nccc(-c2cn(C(C)C)nc2-c2cc(Cl)cc(NS(C)(=O)=O)c2F)n1 [encorafenib]
Summary of the method: as §1

[17] = compound: COC(=O)[C@H](CCSC)NC(=O)C1=C(C=C(C=C1)NC[C@H](CS)N)C2=CC=CC=C2
Summary of the method: as §1

[18] = compound: COc1cc(Nc2ncc3c(n2)-c2ccc(Cl)cc2C(c2c(F)cccc2OC)=NC3)ccc1C(=O)O [alisertib]
Summary of the method: as §1

[19] = compound: COc1cc2nc(-c3cc(F)ccc3O)nc(N[C@@H]3CNC[C@H]3C(C)(C)O)c2cc1OC
Summary of the method: as §1

[20] = compound: COc1cc2ncnc(Nc3ccc(F)c(Cl)c3)c2cc1OCCCN1CCOCC1 [gefitinib]
Summary of the method: as §1

Sequence of UniProt Q9BQA1 (Q9BQA1 whole entry, looked up): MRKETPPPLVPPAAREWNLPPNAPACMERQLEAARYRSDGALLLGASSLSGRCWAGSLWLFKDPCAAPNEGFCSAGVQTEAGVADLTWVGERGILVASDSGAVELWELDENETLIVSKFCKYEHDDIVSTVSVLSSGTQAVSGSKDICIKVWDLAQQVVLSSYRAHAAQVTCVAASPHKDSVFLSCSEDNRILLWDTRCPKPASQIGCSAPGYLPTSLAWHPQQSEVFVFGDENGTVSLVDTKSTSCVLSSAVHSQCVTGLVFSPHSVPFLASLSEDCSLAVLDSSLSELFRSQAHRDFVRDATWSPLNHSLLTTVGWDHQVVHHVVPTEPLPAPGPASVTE
Sequence of UniProt A8MPS7 (A8MPS7 whole entry, looked up): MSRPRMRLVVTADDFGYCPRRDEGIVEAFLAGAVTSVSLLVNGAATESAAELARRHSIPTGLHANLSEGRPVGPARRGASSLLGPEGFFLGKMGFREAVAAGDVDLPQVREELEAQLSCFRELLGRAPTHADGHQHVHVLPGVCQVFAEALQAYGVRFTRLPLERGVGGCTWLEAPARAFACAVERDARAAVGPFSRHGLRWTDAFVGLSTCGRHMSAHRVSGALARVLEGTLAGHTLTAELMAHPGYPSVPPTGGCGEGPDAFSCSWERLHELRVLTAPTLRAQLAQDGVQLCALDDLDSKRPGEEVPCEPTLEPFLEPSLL
Sequence of UniProt A4D1P6 (A4D1P6 whole entry, looked up): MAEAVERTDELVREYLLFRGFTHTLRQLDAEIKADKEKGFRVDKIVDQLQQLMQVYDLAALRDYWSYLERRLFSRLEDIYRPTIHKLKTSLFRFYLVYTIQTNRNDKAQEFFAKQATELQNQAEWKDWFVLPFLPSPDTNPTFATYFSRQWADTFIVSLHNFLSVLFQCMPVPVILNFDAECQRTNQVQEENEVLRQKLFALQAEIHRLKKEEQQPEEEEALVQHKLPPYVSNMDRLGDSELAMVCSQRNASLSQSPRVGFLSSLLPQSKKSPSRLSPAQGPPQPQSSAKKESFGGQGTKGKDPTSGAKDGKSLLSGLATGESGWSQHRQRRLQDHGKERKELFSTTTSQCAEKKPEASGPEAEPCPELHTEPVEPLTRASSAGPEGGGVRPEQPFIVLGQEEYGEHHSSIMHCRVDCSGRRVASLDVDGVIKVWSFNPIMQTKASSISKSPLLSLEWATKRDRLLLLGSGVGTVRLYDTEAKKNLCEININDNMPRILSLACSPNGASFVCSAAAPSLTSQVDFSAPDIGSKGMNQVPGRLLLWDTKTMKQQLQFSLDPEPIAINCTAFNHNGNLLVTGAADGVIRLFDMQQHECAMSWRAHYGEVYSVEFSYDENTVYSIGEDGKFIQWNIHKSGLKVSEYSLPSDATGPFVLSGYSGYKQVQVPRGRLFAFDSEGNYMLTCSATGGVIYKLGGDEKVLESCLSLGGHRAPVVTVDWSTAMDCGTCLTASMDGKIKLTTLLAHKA
Sequence of UniProt Q99986 (Q99986 whole entry, looked up): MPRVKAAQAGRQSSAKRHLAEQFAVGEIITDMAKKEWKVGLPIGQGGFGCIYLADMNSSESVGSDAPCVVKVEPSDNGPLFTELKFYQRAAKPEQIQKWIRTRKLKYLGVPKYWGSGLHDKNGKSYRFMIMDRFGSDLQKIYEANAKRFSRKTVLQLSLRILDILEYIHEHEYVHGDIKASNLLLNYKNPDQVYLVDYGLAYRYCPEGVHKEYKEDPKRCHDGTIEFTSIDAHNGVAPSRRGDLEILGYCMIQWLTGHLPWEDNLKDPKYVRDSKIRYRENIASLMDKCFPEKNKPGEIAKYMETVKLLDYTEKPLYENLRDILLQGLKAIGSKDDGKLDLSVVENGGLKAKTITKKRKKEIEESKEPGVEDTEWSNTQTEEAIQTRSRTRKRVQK
Sequence of UniProt Q9H3U1 (Q9H3U1 whole entry, looked up): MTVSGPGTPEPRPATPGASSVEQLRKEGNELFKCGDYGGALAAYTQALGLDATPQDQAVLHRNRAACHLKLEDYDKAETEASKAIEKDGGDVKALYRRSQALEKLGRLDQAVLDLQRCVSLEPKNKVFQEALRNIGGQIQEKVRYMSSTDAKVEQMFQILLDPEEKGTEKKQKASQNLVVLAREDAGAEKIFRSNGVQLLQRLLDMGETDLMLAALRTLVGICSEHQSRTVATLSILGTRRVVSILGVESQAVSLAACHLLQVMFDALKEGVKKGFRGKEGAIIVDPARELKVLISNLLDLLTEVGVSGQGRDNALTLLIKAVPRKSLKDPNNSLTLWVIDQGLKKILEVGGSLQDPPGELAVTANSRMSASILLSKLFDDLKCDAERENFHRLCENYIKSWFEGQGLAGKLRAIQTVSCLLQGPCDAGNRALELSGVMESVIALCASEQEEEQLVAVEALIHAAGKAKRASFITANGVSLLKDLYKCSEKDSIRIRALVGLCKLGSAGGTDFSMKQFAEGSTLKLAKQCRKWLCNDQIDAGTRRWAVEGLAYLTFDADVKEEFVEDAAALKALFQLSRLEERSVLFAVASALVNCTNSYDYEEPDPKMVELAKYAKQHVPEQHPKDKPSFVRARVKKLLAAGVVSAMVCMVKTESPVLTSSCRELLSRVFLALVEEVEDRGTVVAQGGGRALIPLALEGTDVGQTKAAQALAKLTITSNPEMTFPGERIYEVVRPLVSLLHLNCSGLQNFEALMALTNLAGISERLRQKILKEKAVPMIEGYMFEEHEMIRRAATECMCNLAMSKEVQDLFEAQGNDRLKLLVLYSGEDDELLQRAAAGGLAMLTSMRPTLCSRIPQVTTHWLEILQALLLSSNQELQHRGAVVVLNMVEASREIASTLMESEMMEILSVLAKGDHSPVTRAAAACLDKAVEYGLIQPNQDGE
Sequence of UniProt P04004 (P04004 whole entry, looked up): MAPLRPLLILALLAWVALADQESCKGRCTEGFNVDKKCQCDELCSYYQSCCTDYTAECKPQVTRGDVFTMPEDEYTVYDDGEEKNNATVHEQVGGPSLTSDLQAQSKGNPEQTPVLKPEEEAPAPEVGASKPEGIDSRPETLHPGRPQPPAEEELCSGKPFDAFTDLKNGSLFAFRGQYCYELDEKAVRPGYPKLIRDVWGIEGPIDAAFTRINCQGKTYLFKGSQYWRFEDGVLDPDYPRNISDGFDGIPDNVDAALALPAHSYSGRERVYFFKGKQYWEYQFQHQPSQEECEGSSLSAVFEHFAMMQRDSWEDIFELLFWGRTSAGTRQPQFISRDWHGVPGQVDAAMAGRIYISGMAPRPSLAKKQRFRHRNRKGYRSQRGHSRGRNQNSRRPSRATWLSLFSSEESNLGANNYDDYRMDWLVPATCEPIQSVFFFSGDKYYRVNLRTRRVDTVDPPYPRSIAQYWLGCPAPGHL
Sequence of UniProt Q9Y5J1 (Q9Y5J1 whole entry, looked up): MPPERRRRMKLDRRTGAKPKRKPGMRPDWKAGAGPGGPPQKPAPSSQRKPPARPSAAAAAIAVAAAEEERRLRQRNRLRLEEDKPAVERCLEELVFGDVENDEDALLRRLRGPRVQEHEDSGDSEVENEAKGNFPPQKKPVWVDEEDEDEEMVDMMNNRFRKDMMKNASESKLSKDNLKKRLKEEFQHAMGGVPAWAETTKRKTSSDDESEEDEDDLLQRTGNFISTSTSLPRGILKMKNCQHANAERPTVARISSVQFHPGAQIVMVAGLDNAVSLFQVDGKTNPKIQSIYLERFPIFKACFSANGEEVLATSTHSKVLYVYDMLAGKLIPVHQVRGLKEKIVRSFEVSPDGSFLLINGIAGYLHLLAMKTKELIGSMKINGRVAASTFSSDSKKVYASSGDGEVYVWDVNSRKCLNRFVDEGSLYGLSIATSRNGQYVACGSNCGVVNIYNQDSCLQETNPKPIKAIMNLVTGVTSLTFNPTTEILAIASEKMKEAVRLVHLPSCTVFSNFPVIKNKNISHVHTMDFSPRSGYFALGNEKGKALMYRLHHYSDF
Sequence of UniProt Q9ULU4 (Q9ULU4 whole entry, looked up): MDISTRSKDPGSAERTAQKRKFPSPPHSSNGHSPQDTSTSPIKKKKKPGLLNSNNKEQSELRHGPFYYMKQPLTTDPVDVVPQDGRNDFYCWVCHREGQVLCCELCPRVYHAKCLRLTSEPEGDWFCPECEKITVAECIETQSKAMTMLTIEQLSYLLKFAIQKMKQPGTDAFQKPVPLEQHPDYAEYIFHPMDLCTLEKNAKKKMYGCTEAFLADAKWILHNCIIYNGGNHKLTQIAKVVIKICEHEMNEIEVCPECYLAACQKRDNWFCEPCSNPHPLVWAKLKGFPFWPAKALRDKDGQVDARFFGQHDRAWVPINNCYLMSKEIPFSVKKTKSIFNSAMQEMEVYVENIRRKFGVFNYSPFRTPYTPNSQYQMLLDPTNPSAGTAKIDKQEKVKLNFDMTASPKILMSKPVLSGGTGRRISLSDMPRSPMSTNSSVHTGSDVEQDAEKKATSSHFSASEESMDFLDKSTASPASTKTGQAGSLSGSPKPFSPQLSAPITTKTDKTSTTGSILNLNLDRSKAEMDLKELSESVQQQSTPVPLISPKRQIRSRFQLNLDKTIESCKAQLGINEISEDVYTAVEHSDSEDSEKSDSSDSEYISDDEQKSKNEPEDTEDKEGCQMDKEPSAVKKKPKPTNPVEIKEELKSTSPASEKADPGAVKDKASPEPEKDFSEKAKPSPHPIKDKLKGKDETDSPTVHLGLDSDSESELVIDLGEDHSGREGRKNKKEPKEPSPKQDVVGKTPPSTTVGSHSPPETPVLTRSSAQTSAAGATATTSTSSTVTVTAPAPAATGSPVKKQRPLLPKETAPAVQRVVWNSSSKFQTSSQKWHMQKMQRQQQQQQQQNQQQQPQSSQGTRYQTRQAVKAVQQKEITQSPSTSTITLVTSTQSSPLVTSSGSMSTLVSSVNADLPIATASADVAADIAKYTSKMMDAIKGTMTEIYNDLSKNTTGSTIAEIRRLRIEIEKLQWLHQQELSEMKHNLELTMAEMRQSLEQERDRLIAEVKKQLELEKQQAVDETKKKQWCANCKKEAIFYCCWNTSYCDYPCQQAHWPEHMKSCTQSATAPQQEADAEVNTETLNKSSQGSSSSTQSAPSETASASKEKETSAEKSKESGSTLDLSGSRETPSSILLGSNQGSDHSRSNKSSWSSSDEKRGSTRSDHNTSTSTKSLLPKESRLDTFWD

Target | log2 fold change [1] | log2 fold change [2] | log2 fold change [3] | log2 fold change [4] | log2 fold change [5] | log2 fold change [6] | log2 fold change [7] | log2 fold change [8] | log2 fold change [9] | log2 fold change [10] | log2 fold change [11] | log2 fold change [12] | log2 fold change [13] | log2 fold change [14] | log2 fold change [15] | log2 fold change [16] | log2 fold change [17] | log2 fold change [18] | log2 fold change [19] | log2 fold change [20]
WDR77 (UniProt Q9BQA1) | -0.095 | -0.012 | -0.045 | -0.029 | 0.004 | 0.022 | -0.004 | 0.011 | -0.032 | 0.001 | 0.242 (active) | 0.004 | 0.002 | -0.012 | 0.012 | 0.055 | -0.07 | -0.031 | -0.024 | -0.003
VRK1 (UniProt Q99986) | 0.024 | 0.024 | -0.002 | -0.051 | -0.03 | 0 | -0.041 | 0.031 | 0.002 | 0.178 | 0.385 (active) | -0.096 | 0.008 | -0.067 | 0.017 | -0.027 | 0.047 | -0.004 | -0.007 | -0.026
WDR91 (UniProt A4D1P6) | -0.096 | 0.028 | 0.046 | -0.043 | -0.023 | 0.055 | -0.01 | 0.041 | 0.067 | 0.019 | -0.018 | -0.097 | 0.017 | -0.003 | -0.056 | 0.026 | 0.1 | 0.013 | -0.007 | -0.004
YDJC (UniProt A8MPS7) | -0.022 | 0.006 | 0.017 | 0.01 | -0.038 | -0.063 | 0.012 | 0.055 | 0.024 | 0.008 | -0.039 | 0.052 | 0.014 | -0.026 | 0.014 | -0.025 | -0.036 | 0.035 | 0.007 | -0.02
UTP18 (UniProt Q9Y5J1) | -0.011 | 0.067 | -0.036 | 0.057 | -0.069 | 0.024 | -0.004 | -0.042 | 0.031 | 0.012 | 0.009 | -0.05 | 0.075 | -0.086 | -0.049 | -0.028 | 0.006 | -0.032 | -0.05 | -0.046
VTN (UniProt P04004) | 0.029 | 0.058 | 0.043 | 0.063 | -0.001 | 0.011 | -0.615 (active) | 0.289 | 0.075 | -0.012 | -0.112 | -0.012 | -0.095 | 0.104 | -0.061 | 0.089 | -0.074 | -0.041 | 0.014 | 0.009
ZMYND8 isoform 19 (UniProt Q9ULU4) | 0.061 | 0.071 | 0.012 | 0.016 | -0.025 | -0.015 | -0.127 | 0.037 | -0.01 | 0.019 | 0 | -0.091 | 0.017 | 0.104 | -0.052 | -0.002 | 0.065 | 0.022 | -0.046 | -0.023
UNC45A (UniProt Q9H3U1) | 0.013 | 0.012 | 0.018 | -0.022 | -0.039 | 0.025 | 0.02 | -0.081 | 0.017 | -0.001 | -0.017 | -0.146 | 0 | 0.018 | -0.011 | -0.003 | 0.044 | 0.006 | 0.001 | -0.02
